Test results reported in the OligoGym collection.

molecular target: TRPM3; test: pooled miR-30 sensor sort-seq; sequence = guide strand; details: shRNA
Further: reference of the scale not given here.

In order of falling sensor-assay potency score (higher = more potent):
1. TTTCTTGAGCTCATCATCGGTT  0.21
2. TTCTATACCACCTTTGTCTTTC  0.0572
3. TTTGTCTTTCATATTGACCGAA  -0.0309
4. TATTTTACCATCCTCTCGGGTC  -0.479
5. TTATTTTACCATCCTCTCGGGT  -0.671
6. AATGTCGTCAACCATGTCGTTC  -1.05

molecular target: TRPM6; test: as above; details: shRNA

In order of rising sensor-assay potency score (higher = more potent):
1. TAATTCTTCAACTCTTCTGAGG  -0.79
2. TAAAACTATGACTCCTAGCGAA  -0.766
3. TTGTTGTTGTTATACTTCCGGA  -0.714
4. TAAGTGAGCAATAGGCTCGTGC  -0.42
5. TTGAGTGTTGTGAGCTTGCTGA  -0.408
6. TATAGATCAATTTTTGAGCAGC  -0.262
7. TTGAGTAATTCTTCAACTCTTC  -0.179
8. TTGTATTGTAGAGCTCTTCCAG  -0.0378
9. TGTTCTTTTGACTTCTTCCTTG  0.00322
10. TAAATGTAACAGATGATCCAGT  0.213
11. TAGAACTCATAGACTTTCCTGG  0.494
12. TATGTTATCACAGAGTTCCTGG  0.658

molecular target: TRPV1; test: as above; details: shRNA

In order of rising sensor-assay potency score (higher = more potent):
1. TTGGTGTTCCAGGTGGTCCAGT  -0.829
2. TAGTAGCTGTCCGTGTAGCTGG  -0.744
3. TAGCTGTCCGTGTAGCTGGCGT  -0.712
4. TTGTCTGTGAGGTGCTTCTTGC  -0.584
5. ATGTAGACAAACATGAAACGGC  -0.484
6. TTAAGGAAGCTCTTCTCCGTGT  -0.306
7. ATGCTCGTCACAAACTTCGTGT  -0.192
8. TAGTAGAGCATGTTGGTCCAGC  -0.185
9. TCGCAGATAAACTTCCTCGGGC  0.131
10. TAACTCGGAAATAGTCTCCAGT  0.133
11. TTGAAGTAGAAGATGCGCTTGA  0.616
12. TTGAGCAGGAGGATGTAGGTGA  1.19

molecular target: TSC1; test: as above; details: shRNA

In order of rising sensor-assay potency score (higher = more potent):
1. TAGATATTTCTTCTGTTCCAAA  -1.26
2. TTCCAGGTAATAATCCACCAAG  -1.16
3. TAGCATGGTTATCAACACCAAG  -0.952
4. TAGATATTGCAGCTTCTTCTTT  -0.827
5. TATTTAACAACATCAGCCGAGA  -0.654
6. TATCTTTTTCAATACTATCTTC  -0.463
7. TGAACTTGCACTCAGACCCTGG  -0.099
8. ATATTTAACAACATCAGCCGAG  0.191
9. TTCTCTTGTAACTTCAACTGAT  0.432
10. TAGAGTGACAGAACCTTTGCTG  0.691
